Source: PubChem BioAssay (NCATS)
Results filed as inconclusive are left out. The source made the active and inactive calls. Calls follow the shape of the dose curve; as a rule, active = well fitted curve in the direction sought with a large enough effect; inconclusive = small, poorly fitted or top-dose-only effect, or another doubt; inactive = no such curve, though single readings can be large; an effect the other way counts as inactive or inconclusive.

Experiments:
[1] = qHTS to identify inhibitors of the type 1 interferon - major histocompatibility complex class I in skeletal muscle: primary screen against the NCATS Pharmaceutical Collection (AID 1347407);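 also: luminescence of HiBiT knocked into endogenous HLA-B as interferon-induced MHC class I level; % is scaled to controls: 0 for no effect and ±100 for the full control effect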
Procedure, shortened: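 Immortalized human myoblasts (C25cl48) with HiBiT knocked into endogenous HLA-B*08:01 were stimulated with 4.0 ng/ml IFN-beta and treated with compounds ([…] top 46 uM) for 24 hrs at 37 C. HiBiT lytic luminescence read.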

[2] = biological target: Protein phosphatase 1D (Homo sapiens) (UniProt O15297); experiment: RapidFire Mass Spectrometry qHTS Assay for Modulators of WT P53-Induced Phosphatase 1 (WIP1) (AID 1347424);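 also: amount of dephosphorylated VEPPL-S-QETFS peptide product formed by WIP1; series mostly up to about 63 µM; plate controls were DMSO wells for no effect and GSK830371 inhibitor control at 10 µM for full effect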
Sequence of Protein phosphatase 1D (Homo sapiens) (O15297 whole entry, looked up): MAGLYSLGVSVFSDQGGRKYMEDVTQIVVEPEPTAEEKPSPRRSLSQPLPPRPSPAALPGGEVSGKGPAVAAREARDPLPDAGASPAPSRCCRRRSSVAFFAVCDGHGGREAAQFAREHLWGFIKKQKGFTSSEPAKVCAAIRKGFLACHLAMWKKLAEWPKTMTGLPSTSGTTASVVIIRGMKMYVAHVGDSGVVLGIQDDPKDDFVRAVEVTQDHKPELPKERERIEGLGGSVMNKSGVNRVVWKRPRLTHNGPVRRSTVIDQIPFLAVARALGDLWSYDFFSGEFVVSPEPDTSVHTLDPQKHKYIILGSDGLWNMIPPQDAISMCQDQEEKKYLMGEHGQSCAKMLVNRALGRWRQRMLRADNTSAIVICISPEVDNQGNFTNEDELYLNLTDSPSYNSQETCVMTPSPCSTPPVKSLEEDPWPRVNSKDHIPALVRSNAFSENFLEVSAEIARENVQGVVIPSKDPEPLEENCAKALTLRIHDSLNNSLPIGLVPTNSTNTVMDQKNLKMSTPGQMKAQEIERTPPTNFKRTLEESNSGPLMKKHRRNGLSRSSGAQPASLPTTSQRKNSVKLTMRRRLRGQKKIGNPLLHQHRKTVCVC
Procedure, shortened: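 WIP1 (10 nM final) was preincubated 1 h at room temperature with compounds in Tris-HCl pH 7.5, 30 mM MgCl2, TCEP, EGTA, BSA; 2 uM VEPPL-pS-QETFS phosphopeptide was added for 5 min, quenched with formic acid, and dephosphorylated product quantified by RapidFire MS.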

[3] = Primary qHTS for inhibitors of La Crosse Virus (LACV) - induced cell death in SH-SY5Y cells (AID 1508616);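 also: top concentration of the series differs between compounds; 0% = infected DMSO wells and 100% = uninfected DMSO wells; higher means more rescue of cells from virus-induced death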
Procedure, shortened: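 Readout was luminescence from ATPLite 1step added after a 6-day LACV infection (0.01 MOI) of SH-SY5Y cells that had received pin-transferred compound 24 hr after seeding.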

[4] = biological target: Calcium and integrin-binding protein 1 (Homo sapiens) (UniProt Q99828); experiment: Primary qHTS for Identification of Calcium Integrin Binding Protein 1 (CIB1) Competitor (AID 1508620);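 also: GST tagged CIB1 binding a fluorescein labelled alphaIIb integrin peptide tracer; top concentration of the series differs between compounds; % is scaled to controls: 0 for no effect and ±100 for the full control effect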
Sequence of Calcium and integrin-binding protein 1 (Homo sapiens) (Q99828 whole entry, looked up): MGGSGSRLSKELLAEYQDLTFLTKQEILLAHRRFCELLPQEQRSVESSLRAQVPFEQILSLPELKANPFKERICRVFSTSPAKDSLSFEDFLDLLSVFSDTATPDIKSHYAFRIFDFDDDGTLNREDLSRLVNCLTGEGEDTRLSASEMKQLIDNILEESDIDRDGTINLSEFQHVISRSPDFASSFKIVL
Procedure, shortened: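 Fluorescence polarization competition: CIB1-GST (1 uM final) preincubated with compound 15 min at room temperature, then FITC-labeled alphaIIb peptide (100 nM final) added for another 15 min. Polarization read at Ex 480/Em 540.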

[5] = Primary qHTS for small molecule stabilizers of the endoplasmic reticulum resident proteome: Secreted ER Calcium Modulated Protein (SERCaMP) assay (AID 1508630); also: % is scaled to controls: 0 for no effect and ±100 for the full control effect
Procedure, shortened: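 GLuc-SERCaMP-expressing SH-SY5Y cells, pretreated 16 h with compound, are challenged with thapsigargin to empty ER calcium stores; after 4 h, coelenterazine is added directly to the medium and luminescence is imaged.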

[6] = biological target: Protein phosphatase 1D (Homo sapiens) (UniProt O15297); experiment: Rhodamine-PBP qHTS Assay for Modulators of WT P53-Induced Phosphatase 1 (WIP1) (AID 1347425); also: % of control where 0% means no effect
Procedure, shortened: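 5 nM WIP1 + 10 uM Rh-PBP, 50 mM Tris pH 7.5, 30 mM MgCl2, 1 mM TCEP, 0.1 mM EGTA, BSA; cpds pinned, 1 hr RT; + 10 uM phosphopeptide; fluorescence 1-min reads x 11 min; delta = f1 - f0.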

[7] = Cell Viability qHTS for small molecule stabilizers of the endoplasmic reticulum resident proteome (AID 1508629); settings: cell viability counter-screen, 100 nM thapsigargin for final 4 h;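 also: human SH-SY5Y neuroblastoma cells carrying the GLuc-SERCaMP reporter; compound exposure about 46 h in total before the viability read; % is scaled to controls: 0 for no effect and ±100 for the full control effect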
[8] = Counterscreen qHTS for small molecule stabilizers of the endoplasmic reticulum resident proteome: GLuc-NoTag assay (AID 1508627);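 also: SH-SY5Y cells given compound then 100 nM thapsigargin to empty ER calcium; series mostly up to about 76 µM; 0% = thapsigargin alone and -100% = DMSO vehicle control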
Procedure, shortened: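 SH-SY5Y cells stably expressing constitutively secreted GLuc (no SERCaMP tag) were pre-incubated 5 h, treated with compound for 19 h, then 100 nM thapsigargin for 4 h at 37C; medium GLuc read by coelenterazine luminescence.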

[9] = qHTS for inhibitors of adenylyl cyclases using a fission yeast platform: a pilot screen against the NCATS LOPAC library (AID 1347410);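 also: plate controls were DMSO vehicle for no effect and DPI positive control for full effect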
Procedure, shortened: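 S. pombe CHP2027 (AC9-GNAS-PDE4D2) carrying PKA-repressed fbp1-GFP, incubated 18 h at 30C in EMM with LOPAC compounds at up to 57 uM. GFP gain-of-signal read by laser scanning cytometry; DMSO negative control.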

[10] = Validation qHTS assay for inhibitors of Activation Induced Cytidine Deaminase (AID): UDG Counterscreen signal (AID 1347427); also: 0% is about no effect
Procedure, shortened: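 Counterscreen read of UDG activity (2 U/mL, 4/3x) in the FRET deamination format with AID (1 uM, 4/3x), DJC20/DJC23 substrates (250 nM, 4x), 4 h at room temperature. NaOH stop, fluorescence at 560 ex/665 em.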

[11] = biological target: Calcium and integrin-binding protein 1 (Homo sapiens) (UniProt Q99828); experiment: Validation qHTS for Identification of Calcium Integrin Binding protein 1 (CIB1) Competitor (AID 1508618); also: % is scaled to controls: 0 for no effect and ±100 for the full control effect
Procedure, shortened: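 Displacement of FITC-alphaIIb peptide (100 nM) from CIB1-GST (1 uM) is monitored by polarization in quantitative HTS format; buffer carries 5 mM CaCl2 and 125 mM NaCl at pH 7.4, incubations are at room temperature.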

[12] = Confirmatory qHTS for small molecule stabilizers of the endoplasmic reticulum resident proteome: Secreted ER Calcium Modulated Protein (SERCaMP) assay (AID 1508628);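 also: SH-SY5Y cells given compound 16 h then thapsigargin 100 nM for 4 h; series mostly up to about 76 µM; % is scaled to controls: 0 for no effect and ±100 for the full control effect; nearly all actives have a fitted effect of over 40% in size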
Procedure, shortened: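 We seeded SH-SY5Y-GLuc-SERCaMP cells, added compounds (three concentrations in the primary run, eleven up to 76.6 uM in confirmation), incubated 16 h, depleted ER calcium with thapsigargin, and read luciferase 4 h later.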

CC(C)(C)CC(C)(C)c1ccc(O)c(Cc2ccc(Cl)cc2Cl)c1
inactive: Potency [1] | Potency [2] | Potency [3] | Potency [4] | Potency [5]

CN1CCN(CCCN2c3ccccc3Sc3ccc(S(=O)(=O)N(C)C)cc32)CC1
inactive: Potency [1] | outcome [6] | Potency [3] | Potency [4] | max response [7] -9.17%

CCOC(=O)[C@H](CCc1ccccc1)N[C@@H](C)C(=O)N1Cc2ccccc2C[C@H]1C(=O)O
inactive: Potency [1] | outcome [6] | Potency [3] | Potency [4]

CC(=O)O[C@]1(C(C)=O)CC[C@H]2[C@@H]3C[C@H](C)C4=CC(=O)CC[C@]4(C)[C@H]3CC[C@@]21C
inactive: Potency [1] | outcome [6] | Potency [3] | Potency [4] | Potency [5]

CCN(CC)CCOC(=O)C(c1ccccc1)C1CCCCC1 (configuration not stated)
inactive: Potency [2] | outcome [6] | Potency [3] | Potency [4]

CCC(=O)c1c(O)cc(O)cc1O
inactive: Potency [1] | outcome [6] | Potency [3] | Potency [4] | Potency [5]

CN(C)CC/C=C1\c2ccccc2Sc2ccc(Cl)cc21
inactive: Potency [2] | outcome [6] | Potency [3]

CCCOC(C(=O)OC1CCN(C)CC1)(c1ccccc1)c1ccccc1
inactive: Potency [2] | outcome [6] | Potency [3] | Potency [4] | outcome [8]

C[C@]12CC[C@@H]3c4ccc(O)cc4CC[C@H]3[C@@H]1CC[C@@H]2O
inactive: outcome [9] | outcome [10] | Potency [3] | Potency [5]

C=C1C[C@H]2[C@@H]3C=C(C)C4=CC(=O)CC[C@]4(C)[C@H]3CC[C@]2(C)[C@@]1(OC(C)=O)C(C)=O
inactive: Potency [1] | outcome [6] | Potency [3] | Potency [4] | Potency [5]

CN(C)CCOc1ccccc1Cc1ccccc1
inactive: Potency [2] | outcome [6] | Potency [3] | Potency [4]

Oc1c(I)cc(Cl)c2cccnc12
inactive: Potency [1] | Potency [3]

CC(C)(CO)[C@@H](O)C(=O)NCCCO
inactive: Potency [1] | Potency [3]

CNCCC=C1c2ccccc2CCc2ccccc21
inactive: outcome [9] | outcome [10] | outcome [11] | Potency [5]

O=c1[nH]c(=O)n([C@H]2C[C@H](O)[C@@H](CO)O2)cc1C(F)(F)F
inactive: Potency [2] | outcome [6] | Potency [3] | Potency [4]

CNCC[C@@H](Oc1ccccc1C)c1ccccc1
inactive: Potency [2] | outcome [6] | Potency [3] | Potency [4]

c1ccc(CNCCNCc2ccccc2)cc1
inactive: Potency [1] | outcome [6] | Potency [3] | Potency [4] | Potency [5]

CN(C)C(=S)SC(=S)N(C)C
inactive: Potency [2] | outcome [6] | Potency [3] | Potency [4] | outcome [8] | Potency [12]

Cc1ncc(CSSCc2cnc(C)c(O)c2CO)c(CO)c1O
inactive: Potency [1] | outcome [6] | Potency [3] | Potency [4] | Potency [5]

C/C=C(/C(=C/C)c1ccc(O)cc1)c1ccc(O)cc1
inactive: Potency [1] | Potency [3] | Potency [4] | Potency [5]

CC(C)(C(=O)c1cccnc1)c1cccnc1
inactive: Potency [2] | outcome [6] | Potency [3] | Potency [4]

COc1cc(OC)cc(OC)c1
inactive: Potency [2] | outcome [6] | Potency [3] | Potency [4]

C[C@@H]1C(=O)NC2=Nc3cccc(Cl)c3CN21
inactive: outcome [9] | outcome [10] | Potency [3] | outcome [11]

NCCCC[C@H](N[C@@H](CCc1ccccc1)C(=O)O)C(=O)N1CCC[C@H]1C(=O)O
inactive: Potency [2] | outcome [6] | Potency [3] | Potency [4]

CN(C)/N=N/c1nc[nH]c1C(N)=O
inactive: Potency [1] | outcome [6] | Potency [3] | Potency [4] | Potency [5]

CCCCCCCCCCCCCCNCCO
inactive: Potency [2] | outcome [6] | Potency [3] | Potency [4]

Cc1ccc(Nc2c(F)cccc2Cl)c(CC(=O)O)c1
inactive: Potency [2] | outcome [6] | Potency [3] | Potency [4]

O=C1OC(c2ccc(O)cc2)(c2ccc(O)cc2)c2ccccc21
inactive: Potency [1] | Potency [3] | Potency [4]

C[C@]12CCC(=O)C=C1[C@@H]1C[C@@H]1[C@H]1[C@@H]3[C@@H]4C[C@@H]4[C@@]4(CCC(=O)O4)[C@@]3(C)CC[C@@H]12
inactive: Potency [2] | outcome [6] | Potency [3] | Potency [4]

CC(Cc1cccc(C(F)(F)F)c1)NCCOC(=O)c1ccccc1 (configuration not stated)
inactive: Potency [1] | Potency [3] | Potency [4] | Potency [5]

CCn1cc(C(=O)O)c(=O)c2cnc(N3CCCC3)nc21
inactive: activity change, negative = inhibition [1] -17.9% [at 9.18 µM] | activity change, negative = inhibition [6] -2.4% [at 11.5 µM] | activity change [3] -0.143% [at 0.858 µM] | Potency [4] | activity change, negative = inhibition [5] -14.1% [at 7.35 µM]

NCCC(O)(P(=O)(O)O)P(=O)(O)O
inactive: Potency [1] | outcome [6] | Potency [4]

O=C(CCCN1CCC(O)(c2ccc(Br)cc2)CC1)c1ccc(F)cc1
inactive: Potency [1] | outcome [6] | Potency [3] | Potency [5]
